D2 PAM-1: D2 dopamine receptor (human) potentiation. actives 0.34% (n = 340,000). potentiation, % at 10 µM. AID 485347. HEK293 T-REx D2, calcium flux, EC20 dopamine potentiation;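 active = potentiation over 3 SD above the plate norm, cut at about 30% in these data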; also: 0% is about no effect
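Potentiation of an EC20 dopamine calcium response measured kinetically over 180 s, after a preceding 180 s compound-only read flagging agonists. Cells: inducible Hek293 Trex D2 line, 4000/well, cultured overnight at 30 C before dye loading.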
D2 ag-1: D2 dopamine receptor (human) agonism. P14416. HEK293 T-REx D2 cells, calcium flux agonist mode. activation, % at 2 µM. actives 0.53% (n = 340,000);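 active = activation over 3 SD above normal in the single-dose calcium agonist read, cut at about 30% in these data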; also: 0% is about no effect
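Agonism scored from kinetic calcium signal (1 read/sec, 180 s) following compound pin transfer, after a 10 s baseline. Cells: HEK293 Trex line expressing inducible D2 receptor coupled to calcium, dye-loaded after overnight culture at 30 C.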
D2 antagonist: antagonizes the human D2 dopamine receptor | HEK293 TREx D2 cells, calcium flux, dopamine EC80 | inhibition, % at 10 µM | actives 2% (n = 340,000) | P14416; in the data active = inhibition above about 30%; inactive = below that, where a call was filed; also: 0% is about no effect
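Antagonism is scored as inhibition of an EC80 dopamine-evoked calcium signal in a force-coupled, tetracycline-inducible HEK293 T-REx D2 line, with compound present 180 s before agonist.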
D2 PAM-2: potentiates the human D2 dopamine receptor allosterically. P14416. DiscoveRx D2 beta-arrestin cells, luminescence, 90 min; 100% = 57 uM dopamine signal. potentiation, % (concentration not given with the values). actives 0.23% (n = 360,000); in the data active = potentiation above about 50%; inconclusive = mostly about 30% to 49%
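PathHunter beta-arrestin assay in DiscoveRx D2 cells. Compounds were added with an EC20 of dopamine (50 nM final) for 90 min at 37 deg C. Luminescence was read 1 h after detection reagent, with 57 uM dopamine as the EC100 control.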
D2 ag-2: agonists of human D2 dopamine receptor (beta-arrestin). P14416. DiscoveRx PathHunter D2 beta-arrestin, luminescence, 90 min; 100% = 57 uM dopamine signal. activation, % (concentration not given with the values). actives 0.084% (n = 360,000); in the data active = activation above about 40%; inconclusive = between about 15% and that limit
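DiscoveRx PathHunter D2 beta-arrestin cells (2,100/well) attached overnight, then compound-stimulated 90 min at 37 C in HBSS/10 mM HEPES/0.1% Tween-20 buffer; beta-galactosidase complementation read by luminescence after 1 h at ambient temperature. Dopamine 57 uM final (EC100) as control.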
D3 ag: activates human D3 dopamine receptor beta-arrestin recruitment | shares compounds with D2 ag-1 | DiscoveRx D3 beta-arrestin cells, luminescence, 90 min | Potency, µM (doses to about 76.9 µM), for inactives: top-dose activation, most hits filed as activators | actives 4% (n = 2,300);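 also: potency is read from the fitted curve at half-maximal effect; 100% = dopamine control response; nearly all actives have a fitted effect of over 70% in size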
Target sequence (P35462 whole entry, looked up): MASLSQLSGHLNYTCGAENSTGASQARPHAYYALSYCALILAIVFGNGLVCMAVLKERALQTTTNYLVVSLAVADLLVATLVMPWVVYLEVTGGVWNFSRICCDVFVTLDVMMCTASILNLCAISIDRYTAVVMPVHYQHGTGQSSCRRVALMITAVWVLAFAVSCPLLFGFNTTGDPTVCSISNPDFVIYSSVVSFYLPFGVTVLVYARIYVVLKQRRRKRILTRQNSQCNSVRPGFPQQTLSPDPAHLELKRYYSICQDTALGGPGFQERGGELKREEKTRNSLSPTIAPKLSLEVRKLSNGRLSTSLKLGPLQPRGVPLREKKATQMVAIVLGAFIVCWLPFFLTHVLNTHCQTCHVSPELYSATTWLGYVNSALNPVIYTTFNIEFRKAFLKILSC
D2 ag-3: activates human D2 dopamine receptor in D3 counterscreen; shares compounds with D2 ag-1; DiscoveRx PathHunter D2 beta-arrestin, luminescence, 90 min; response scale: percent relative to full dopamine signal; Potency, µM (titrated, usually from 76.9 µM), inactives show at the highest dose activation, hits mostly activators; actives 5.9% (n = 2,300); also: potency is read from the fitted curve at half-maximal effect; % of control where 0% means no effect; nearly all actives have a fitted effect of over 70% in size
An asterisk follows results filed as active; ? = inconclusive; · = not tested or not shown. Rows were chosen to be rich in hits. Some 2.4% of all compounds tested hit in one or more screens of this group. Unless noted, calls follow the shape of the dose curve; as a rule, active = well fitted activation curve with a large enough effect; inconclusive = small, poorly fitted or top-dose-only effect; inactive = flat fitted curve, though single readings scatter.

SMILES | D2 PAM-1 | D2 ag-1 | D2 antagonist | D2 PAM-2 | D2 ag-2 | D3 ag | D2 ag-3
NS(=O)(=O)c1ccc(CCNc2nn3c(-c4cccc(OC(F)(F)F)c4)cnc3s2)cc1 | · | · | · | -9 | ? | · | ·
Fc1ccccc1N1CCN(C2CCCN(Cc3ccccc3C(F)(F)F)C2)CC1 (configuration not stated) | -9 | · | · | -4 | -2 | 3% | 21%
CN(CC(=O)NNC(=O)CNC(=O)c1ccccc1F)S(=O)(=O)c1ccc(Cl)cc1 | 0 | 4 | -14 | 2 | 5 | · | ·
COc1ccccc1Cn1c(-c2ccccc2OC)nc2ccccc21 | 10 | 1 | 22 | -10 | -2 | · | ·
CCOC(=O)c1ccc(-n2cccc2/C=C2\NC(=O)NC2=O)cc1 | -14 | -1 | 7 | · | · | 2% | 2%
CC(C)NC(=O)C1(C)CCN1C(=O)c1ccccc1 (configuration not stated) | · | · | · | -8 | -4 | · | ·
CCN(Cc1ccccc1)C(c1cccs1)c1nnnn1C1CCCCC1 (configuration not stated) | 2 | 0 | 8 | -30 | -4 | · | ·
C=CCC1Cc2c(cccc2[N+](=O)[O-])C(CC=C)N1 (configuration not stated) | -13 | 50* | 36* | ? | ? | ? | 22µM*
Cc1cc(-c2ccc(S(=O)(=O)NCc3ccccc3Cl)s2)on1 | 8 | 0 | · | · | · | · | ·
CCc1c(C)sc2c1CCN(Cc1cccc(OC)c1)C2c1ccccc1 (configuration not stated) | -2 | 0 | · | · | · | · | ·
C/C(=N\Nc1nccnc1Cl)c1ccc(Br)cc1 | 3 | 1 | 2 | 0 | 4 | · | ·
CCOC(=O)N1CCN(C(=O)c2ccc(OC)c(OC)c2)CC1 | -4 | -1 | -13 | -12 | -3 | · | ·
Cc1ccc(S(=O)(=O)N2CCN(C(=O)COC(=O)c3ccc([N+](=O)[O-])o3)CC2)c(C)c1 | -5 | 0 | 13 | 6 | 2 | 5% | 12%
Cn1c(CCN2CCN(c3ccccn3)CC2)nc2cc(NC(=O)COc3ccc(Cl)cc3)ccc21 | 2 | -1 | 37* | -20 | 11 | 26% | ?
c1ccc(OCCN2CCOCC2)cc1 | 3 | 38* | 13 | -2 | 0 | -1% | 5%
FC(F)(F)c1ccc(N2CCOCC2)c(NC2=NCCCCC2)c1 | -11 | 0 | -10 | -2 | 2 | · | ·
O=C(CN1CCN(C/C=C/c2ccccc2)CC1)NC(=O)NC1CCCCC1 | -34 | 23 | 71* | -15 | 1 | 17% | 11%
CCN1C(=O)C2(c3ccccc31)c1c(oc3ccc(F)cc3c1=O)C(=O)N2CCCOC (configuration not stated) | 1 | · | · | · | · | · | ·
C/C(=N\NC(=O)c1nnn(-c2nonc2N)c1-c1ccc2c(c1)OCO2)c1ccc(C)cc1 | 8 | 16 | 14 | -4 | -1 | -4% | -1%
CCC(CC)C(=O)Nc1nnc(SCc2cc(=O)c3ccccc3[nH]2)s1 | 18 | 1 | · | · | · | · | ·
c1ccc(-c2ccccc2OCCCN2CCCC2)cc1 | -27 | 1 | 2 | -16 | -2 | · | ·
Nc1nc(N2CCN(Cc3ccccc3)CC2)n[nH]1 | -27 | 94* | -19 | ? | 68* | ? | 4.5µM*
Oc1ccc(C(=S)N2CCN(Cc3ccccc3)CC2)cc1 | -10 | 0 | -13 | -18 | -2 | · | ·
CC(C)C(C(=O)Nc1ccc2c(c1)OCCO2)N1C(=O)c2ccccc2C1=O (configuration not stated) | -6 | 1 | -5 | -8 | -4 | · | ·
CCOc1ccc(CN2CCN(C(=O)c3ccco3)CC2)cc1 | · | · | · | 57* | 54* | ? | 4.5µM*
SMILES | D2 PAM-1 | D2 ag-1 | D2 antagonist | D2 PAM-2 | D2 ag-2 | D3 ag | D2 ag-3
CCN(CC)CCN(C(=O)c1ccc(C(=O)OC)cc1)c1nc2ccc(Cl)cc2s1 | -4 | 1 | · | · | · | · | ·
CC(CNC(=O)C1CCN(Cc2cc3ccccc3n2Cc2ccccc2)CC1)c1ccccc1 (configuration not stated) | 3 | 0 | · | · | · | · | ·
C=CCNc1ncnc2c1ncn2[C@H]1CN(CCc2ccccc2)C[C@@H](CO)O1 | · | · | · | -1 | -5 | · | ·
COc1ccc(Oc2cc(C)c3ccccc3n2)cc1 | -19 | 44* | 45* | ? | ? | ? | ?
CCOC(=O)/C(=C\C=C1/Sc2ccccc2N1CC)C(C)=O | · | · | · | -8 | 4 | · | ·
COc1ccc(C2C(=O)N(C3CCC(C)CC3)CC(=O)N2C2CCCCC2)cc1OC (configuration not stated) | 1 | 1 | · | · | · | · | ·
O=C(NCCN1CCN(c2ccccc2)CC1)c1cccc(Cl)c1 | -26 | 46* | 70* | -6 | -2 | ? | 12%
COc1ccccc1NS(=O)(=O)c1cc(C(=O)NCC(c2ccco2)N2CCCCC2)ccc1C (configuration not stated) | · | · | · | -39 | -1 | · | ·
CC(C)N(Cc1nc(-c2ccccc2)no1)C(=O)c1ccc(Cl)cc1 | -20 | 51* | -2 | -7 | -8 | -11% | 4%
COc1ccc(-n2c(N)cc(=O)nc2SCC(=O)N2CCN(c3ccccc3)CC2)cc1 | -8 | 21 | 1 | -3 | -1 | -12% | -4%
CCn1c2ccccc2c2cc(/C=N/NC(=O)c3cccc(C)c3)ccc21 | 8 | 1 | -12 | 8 | 1 | · | ·
CCOC(=O)c1ccc(Nc2ccc(C(C)=O)cc2)cc1 | · | · | · | 5 | 3 | · | ·
CCCC(C)C(=O)Nc1ncc(S(=O)(=O)c2ccc([N+](=O)[O-])cc2)s1 (configuration not stated) | 10 | 23 | 19 | 11 | 14 | ? | 24%
COc1ccccc1CNC(=O)COC(=O)c1ccc(N2CCCC2=O)cc1 | -18 | 2 | 12 | -3 | -2 | 11% | 2%
Cc1ccc(C)c(N2CCN(S(=O)(=O)c3c(C(=O)N4CCC(C)CC4)c(C)n(C)c3C)CC2)c1 | 1 | 7 | · | · | · | · | ·

From PubChem BioAssay
